Test results: the supplement of paper PMC6555819

Tests used:
Assay in all cases: PBM binding z-score (relative to random genomic background probes); higher = stronger binding; sequences stand for … in GC…GCGATTGACAGCGTAGAATGAAGG
[1] = test system: RARb homodimer (NR concentration 270 nM)
Summary of the method: (§1)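 Binding buffer was PBS pH 7.4 with 2% milk, 0.02% Triton X-100, 1 mM DTT, 0.2 mg/mL BSA and 0.4 mg/ml salmon testes DNA. In it, ligand-free nuclear receptor dimers were incubated 1 h on custom Agilent 4×180K protein-binding microarrays carrying double-stranded probes. Antibodies against each partner (one per run) detected binding, and z-scores were calculated against random background probes after regression normalization of scanned fluorescence.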

[2] = test system: RARg:RXRa (NR concentration 270 nM, RXRa partner concentration 90 nM)
Summary of the method: as §1

[3] = test system: RARg homodimer (NR concentration 270 nM)
Summary of the method: as §1

[4] = test system: RXRa DBDmut IVT, anti-RXR (DBD mutation: RXRa K156A/R161A, NR concentration 90 nM)
Summary of the method: as §1

[5] = test system: RXRa homodimer (NR concentration 180 nM)
Summary of the method: as §1

[6] = test system: THRa:RXRa (NR concentration 90 nM, RXRa partner concentration 90 nM)
Summary of the method: as §1

[7] = test system: THRa homodimer (NR concentration 90 nM)
Summary of the method: as §1

[8] = test system: VDR homodimer (NR concentration 270 nM)
Summary of the method: as §1

Row | Sequence | PBM binding z-score [1] | PBM binding z-score [2] | PBM binding z-score [3] | PBM binding z-score [4] | PBM binding z-score [5] | PBM binding z-score [6] | PBM binding z-score [7] | PBM binding z-score [8]
1 | CAAACTAGGTCACCGGAAGGTCAAAATCCGCATG | 5.17 | 7.81 | 7.09 | 2.39 | 5.88 | 4.39 | 2.94 | 3.11
2 | CCGACTGGGGCAAAGGTTACCAAACTCAGTACGA | 2.24 | 3.53 | 1.67 | -0.134 | 3.74 | 1.98 | -0.144 | 0.318
3 | CCTACTGGGCCAATGGTCATTGATTCCAATGCTC | 0.0691 | -0.0352 | 0.182 | -0.608 | -0.164 | -0.527 | -0.561 | -0.711
4 | CGAACTAGGTCAAGGAAAGTGAATCTCCGCACGC | 2.71 | 3.5 | 3.7 | 1.16 | 2.43 | 2.42 | 0.746 | 0.143
5 | TGAATGAGGTTAAAGATCAGGGGACGTGGCGTCG | 1.02 | 2.29 | 1.31 | 1.01 | 3.57 | 2.83 | 0.742 | 0.974
6 | TCTGCTAGGTCAACGATGCTCAGCTAATCTGCTA | 2.66 | 3.76 | 4.76 | 0.989 | 2.18 | 2.47 | 0.23 | -0.64
7 | TAGCCTAGGTCATGGGCCAGTATTCCACGCGAAC | 2.79 | 4.27 | 4.6 | 0.71 | 3.8 | 2.99 | 1.33 | 0.208
8 | CAAACTAAGTCACAGAGGTCAAAGTCCGTGCGTA | 4.47 | 5.34 | 4.96 | 2.26 | 5.91 | 3.71 | 1.87 | 4.45
